Several values for one entry are separate records, joined by “and”; a condition that tells them apart may be missing. Equal values may be shown once.
Legend:
Plasmodium falciparum [1] = assay: GSK_TCMDC: Inhibition of Plasmodium falciparum 3D7 in whole red blood cells, using parasite LDH activity as an index of growth. Test compounds present at 2uM; assay type: functional
Plasmodium falciparum [2] = assay: GSK_TCMDC: Inhibition of Plasmodium falciparum Dd2 in whole red blood cells, using parasite LDH activity as an index of growth. Test compounds present at 2uM; assay type: functional

COc1ccc2c(OC)cccc2c1CNCCCCCCNCc1c(OC)ccc2c(OC)cccc12.CS(=O)(=O)O
Inhibition (Plasmodium falciparum [1]): 92% | Inhibition (Plasmodium falciparum [2]): 28%

C=CCOc1ccc(Cc2cnc(N)nc2N)cc1CCC
Inhibition (Plasmodium falciparum [1]): 93% | Inhibition (Plasmodium falciparum [2]): 0%

CCCCc1cc(Cc2cnc(N)nc2N)cc(OC)c1OC.Cl
Inhibition (Plasmodium falciparum [1]): 86% | Inhibition (Plasmodium falciparum [2]): 0%

CCOC(=O)c1c(-c2ccccc2)c(C(=O)OCC)n2ccccc12
Inhibition (Plasmodium falciparum [1]): 93% | Inhibition (Plasmodium falciparum [2]): 70%

Cc1nc(C)c(-c2ccc(Oc3cc(Cl)cc(Cl)c3)cc2)c(O)c1Cl
Inhibition (Plasmodium falciparum [1]): 96% | Inhibition (Plasmodium falciparum [2]): 96%

Nc1nnc(-c2ccc(Cl)c(Br)c2)c(N)n1
Inhibition (Plasmodium falciparum [1]): 86% | Inhibition (Plasmodium falciparum [2]): 0%

Cl.FC(F)(F)c1ccc2c(NCCCNc3ccnc4cc(C(F)(F)F)ccc34)ccnc2c1
Inhibition (Plasmodium falciparum [1]): 100% | Inhibition (Plasmodium falciparum [2]): 100%

CCc1ccc(Cc2cnc3nc(N)nc(N)c3c2C)cc1
Inhibition (Plasmodium falciparum [1]): 97% | Inhibition (Plasmodium falciparum [2]): 0%

Nc1nc(N)c2c(Oc3cc(Cl)c(Cl)c(Cl)c3)cccc2n1
Inhibition (Plasmodium falciparum [1]): 100% | Inhibition (Plasmodium falciparum [2]): 92%

COc1ccc2c(CNCCCCCCNCc3c(OC)ccc4cc(OC)ccc34)c(OC)ccc2c1.CS(=O)(=O)O
Inhibition (Plasmodium falciparum [1]): 100% | Inhibition (Plasmodium falciparum [2]): 79%

CCc1ccc(Cc2cnc3nc(N)nc(N)c3c2C)cc1CC
Inhibition (Plasmodium falciparum [1]): 97% | Inhibition (Plasmodium falciparum [2]): 0%

CC(C)c1ccc(Cn2cc(-c3ccncc3)c3cc(OCc4ccccc4)ccc32)cc1.Cl
Inhibition (Plasmodium falciparum [1]): 99% | Inhibition (Plasmodium falciparum [2]): 88%

Cc1nc(C)c(-c2ccc(Oc3ccc(Cl)cc3)c(Cl)c2)c(O)c1Br
Inhibition (Plasmodium falciparum [1]): 97% | Inhibition (Plasmodium falciparum [2]): 96%

Cl.Nc1nc(N)c2c3c(ccc2n1)NCCC3
Inhibition (Plasmodium falciparum [1]): 97% | Inhibition (Plasmodium falciparum [2]): 0%

CCc1cccc(-c2cc(N)n(C)c3nc(N)nc(=O)c2-3)c1
Inhibition (Plasmodium falciparum [1]): 85% | Inhibition (Plasmodium falciparum [2]): 28%

COc1ccc2c(O)c(Br)c(C)nc2c1
Inhibition (Plasmodium falciparum [1]): 89% | Inhibition (Plasmodium falciparum [2]): 74%

N=C(N)NC(=O)Nc1cc(Br)c(Cl)c(C(F)(F)F)c1
Inhibition (Plasmodium falciparum [1]): 100% | Inhibition (Plasmodium falciparum [2]): 91%

CCCCN(CCCC)Cc1cc(N(C)c2ccc([N+](=O)[O-])cn2)ccc1O.O=C(O)C(=O)O
Inhibition (Plasmodium falciparum [1]): 98% | Inhibition (Plasmodium falciparum [2]): 98%

CCN(CC)CCCN(CCCN(CC)CC)c1cc(C)nc(Nc2ccc(Br)cc2)n1.Cl
Inhibition (Plasmodium falciparum [1]): 100% | Inhibition (Plasmodium falciparum [2]): 40%

COc1ccc(C2c3ccccc3-c3nc(N)nc(N)c3C2C)cc1 (stereo not given)
Inhibition (Plasmodium falciparum [1]): 97% | Inhibition (Plasmodium falciparum [2]): 0%

COCCOCCOCCn1ccc2c3c(N)nc(N)nc3ccc21
Inhibition (Plasmodium falciparum [1]): 97% | Inhibition (Plasmodium falciparum [2]): 0%

Cc1cc(O)c(-c2ccc(S(=O)(=O)c3ccc(Cl)cc3)cc2)c(C)n1
Inhibition (Plasmodium falciparum [1]): 92% | Inhibition (Plasmodium falciparum [2]): 80%

Cl.c1ccc2c(CNCCCN3CCN(CCCNCc4c5ccccc5cc5ccccc45)CC3)c3ccccc3cc2c1
Inhibition (Plasmodium falciparum [1]): 100% | Inhibition (Plasmodium falciparum [2]): 100%

COc1cc(Cc2cnc(N)nc2N)cc(OCCCS(=O)(=O)O)c1OC
Inhibition (Plasmodium falciparum [1]): 88% | Inhibition (Plasmodium falciparum [2]): 0%

CCNCCCC(C)Nc1ccnc2cc(Cl)ccc12.O=C(O)C(=O)O (stereo not given)
Inhibition (Plasmodium falciparum [1]): 100% | Inhibition (Plasmodium falciparum [2]): 0%

Nc1nc(N)c2c(Oc3ccc(Cl)c(Cl)c3)cccc2n1
Inhibition (Plasmodium falciparum [1]): 95% | Inhibition (Plasmodium falciparum [2]): 22%

COc1cc(Cc2cnc(N)nc2N)cc(OCCCCCCN)c1OC.Cl
Inhibition (Plasmodium falciparum [1]): 96% | Inhibition (Plasmodium falciparum [2]): 0%

CC(C)(C)c1ccc(-c2nc3c(ccc4nc(N)nc(N)c43)[nH]2)cc1.Cl
Inhibition (Plasmodium falciparum [1]): 100% | Inhibition (Plasmodium falciparum [2]): 100%

CCOc1cc2ncnc(Nc3ccc(OCc4c(Cl)cccc4Cl)c(OC)c3)c2cc1OCC.Cl
Inhibition (Plasmodium falciparum [1]): 89% | Inhibition (Plasmodium falciparum [2]): 12%

Cc1nc(N)nc(N)c1-c1ccc(Br)c(Br)c1
Inhibition (Plasmodium falciparum [1]): 94% | Inhibition (Plasmodium falciparum [2]): 1%

Nc1ncc(-c2ccc(Br)cc2)c(N)n1
Inhibition (Plasmodium falciparum [1]): 89% | Inhibition (Plasmodium falciparum [2]): 0%

CCCCN(CCCC)CCCN(CCCN(CCCC)CCCC)c1cc(C)nc(Nc2ccc(Cl)cc2)n1.O=C(O)C(=O)O
Inhibition (Plasmodium falciparum [1]): 100% | Inhibition (Plasmodium falciparum [2]): 99%

CCCOc1cc2c(cc1OCCC)C(C=Cc1ccc(Cl)cc1Cl)=NC(C)C2.Cl (stereo not given)
Inhibition (Plasmodium falciparum [1]): 90% | Inhibition (Plasmodium falciparum [2]): 75%

CCC(=C(CC)c1ccc(O)c(CNC2CCCCC2)c1)c1ccc(O)c(CNC2CCCCC2)c1.Cl
Inhibition (Plasmodium falciparum [1]): 100% | Inhibition (Plasmodium falciparum [2]): 100%

CC(C)Cn1cc2c(ccc3nc(N)nc(N)c32)n1
Inhibition (Plasmodium falciparum [1]): 97% | Inhibition (Plasmodium falciparum [2]): 2%

Nc1nc(N)c2c(Oc3cccc(Cl)c3)cccc2n1
Inhibition (Plasmodium falciparum [1]): 97% | Inhibition (Plasmodium falciparum [2]): 7%

COc1cc(Cc2cnc(N)nc2N)cc(OCCCC(=O)O)c1OC
Inhibition (Plasmodium falciparum [1]): 84% | Inhibition (Plasmodium falciparum [2]): 0%

COc1ccc2nc3cc(Cl)ccc3c(Nc3ccc(Oc4ccc(Nc5c6ccc(Cl)cc6nc6ccc(OC)cc56)cc4)cc3)c2c1.Cl
Inhibition (Plasmodium falciparum [1]): 86% | Inhibition (Plasmodium falciparum [2]): 93%

CCCN(c1ccc(O)c(CN2CCCCC2)c1)c1ccc([N+](=O)[O-])cn1.O=C(O)C(=O)O
Inhibition (Plasmodium falciparum [1]): 99% | Inhibition (Plasmodium falciparum [2]): 96%

CCN(c1ccc(O)c(CN2CCCCC2)c1)c1ccc([N+](=O)[O-])cn1.Cl
Inhibition (Plasmodium falciparum [1]): 94% | Inhibition (Plasmodium falciparum [2]): 64%

CCOc1cc(OCC)c2ccccc2c1CNCCCCCCNCc1c(OCC)cc(OCC)c2ccccc12.CS(=O)(=O)O
Inhibition (Plasmodium falciparum [1]): 100% | Inhibition (Plasmodium falciparum [2]): 89%

Cc1ccc(Cc2cccc3nc(N)nc(N)c23)cc1
Inhibition (Plasmodium falciparum [1]): 92% | Inhibition (Plasmodium falciparum [2]): 0%

CCN(Cc1cccc2ccccc12)c1ccc2nc(N)nc(N)c2c1.Cl
Inhibition (Plasmodium falciparum [1]): 100% | Inhibition (Plasmodium falciparum [2]): 100%

Cl.Clc1ccc(CNCCCCCCCNCc2ccc(Cl)c(Cl)c2)cc1Cl
Inhibition (Plasmodium falciparum [1]): 99% | Inhibition (Plasmodium falciparum [2]): 49%

Nc1nc(N)c2cc(Cc3ccccc3Cl)cnc2n1
Inhibition (Plasmodium falciparum [1]): 93% | Inhibition (Plasmodium falciparum [2]): 0%

CC(=O)Oc1c(Cl)c(C)nc(C)c1-c1ccc(Oc2ccc(Cl)cc2)cc1
Inhibition (Plasmodium falciparum [1]): 98% | Inhibition (Plasmodium falciparum [2]): 96%

CCCCNCc1ccc(OCc2cccc(COc3ccc(CNCCCC)cc3I)c2)c(I)c1.Cl
Inhibition (Plasmodium falciparum [1]): 87% | Inhibition (Plasmodium falciparum [2]): 13%

CC1CNC(c2ccc(NC(=O)Nc3ccc(C4=NC(C)CN4)cc3)cc2)=N1.Cl (stereo not given)
Inhibition (Plasmodium falciparum [1]): 85% | Inhibition (Plasmodium falciparum [2]): 67%

CC(C)c1ccc2c(c1)C(=O)c1ccc(C(=O)O)cc1S2(=O)=O
Inhibition (Plasmodium falciparum [1]): 93% | Inhibition (Plasmodium falciparum [2]): 83%

CCN1C(=O)C(=NN=C(S)N2CCCC2)c2ccccc21
Inhibition (Plasmodium falciparum [1]): 91% | Inhibition (Plasmodium falciparum [2]): 9%

CCCCCCn1ccc2c3c(N)nc(N)nc3ccc21
Inhibition (Plasmodium falciparum [1]): 99% | Inhibition (Plasmodium falciparum [2]): 91%

CC(C)C(=O)Nc1c(F)cc(F)cc1CCc1ccc(O)cc1
Inhibition (Plasmodium falciparum [1]): 90% | Inhibition (Plasmodium falciparum [2]): 91%

CCOc1cc2ncnc(Nc3ccc(OCc4ccccc4OC)c(OC)c3)c2cc1OCC.Cl
Inhibition (Plasmodium falciparum [1]): 97% | Inhibition (Plasmodium falciparum [2]): 52%

CCCCCCCN(Cc1ccc(OC(C)(C)C(=O)OCC)cc1)C(=O)Nc1ccc(Cl)cc1OCC
Inhibition (Plasmodium falciparum [1]): 95% | Inhibition (Plasmodium falciparum [2]): 89%

Cc1nc2ccc(S(=O)(=O)Nc3ccc(C(=O)N[C@@H](CCC(=O)O)C(=O)O)cc3)cc2c(=O)[nH]1
Inhibition (Plasmodium falciparum [1]): 94% | Inhibition (Plasmodium falciparum [2]): 2%

CC(C)(C)c1ccc(Cc2cccc3nc(N)nc(N)c23)cc1
Inhibition (Plasmodium falciparum [1]): 100% | Inhibition (Plasmodium falciparum [2]): 51%

CC(=NNC(S)=NCc1ccco1)c1ccccn1
Inhibition (Plasmodium falciparum [1]): 99% | Inhibition (Plasmodium falciparum [2]): 100%

COc1cccc(Cn2ccc3c4c(N)nc(N)nc4ccc32)c1
Inhibition (Plasmodium falciparum [1]): 99% | Inhibition (Plasmodium falciparum [2]): 96%

Cc1nc(C)c(-c2ccc(S(=O)(=O)c3ccc(Cl)cc3)cc2)c(O)c1Br
Inhibition (Plasmodium falciparum [1]): 97% | Inhibition (Plasmodium falciparum [2]): 97%

CCCCNCc1cc(Cl)c2ccccc2c1O.Cl
Inhibition (Plasmodium falciparum [1]): 100% | Inhibition (Plasmodium falciparum [2]): 100%

CCCc1cc(Cc2cnc(N)nc2N)c2cccnc2c1OC
Inhibition (Plasmodium falciparum [1]): 98% | Inhibition (Plasmodium falciparum [2]): 3%

CCS(=O)(=O)O.N=C(N)NC(=O)Nc1ccc(Cl)c([N+](=O)[O-])c1
Inhibition (Plasmodium falciparum [1]): 97% | Inhibition (Plasmodium falciparum [2]): 9%

Cc1[nH]c(C)c(-c2ccc(Oc3cccc(C(F)(F)F)c3)cc2)c(=O)c1Br
Inhibition (Plasmodium falciparum [1]): 99% | Inhibition (Plasmodium falciparum [2]): 97%

N=C(N)NC(=O)Nc1cc(F)c(Cl)c(Cl)c1
Inhibition (Plasmodium falciparum [1]): 100% | Inhibition (Plasmodium falciparum [2]): 100%

COc1ccc2ncc(F)c(C(O)CN3CCC(NCc4ccc5c(n4)NC(=O)CO5)CC3)c2c1.Cl (stereo not given)
Inhibition (Plasmodium falciparum [1]): 99% and 100% | Inhibition (Plasmodium falciparum [2]): 51% and 88%

CC(=O)Nc1ccc(OCCCCCOc2ccc(NC(C)=O)cc2Cl)c(Cl)c1
Inhibition (Plasmodium falciparum [1]): 93% | Inhibition (Plasmodium falciparum [2]): 0%

Cl.Oc1c(CNC2CCCCC2)cc(Cl)c2ccccc12
Inhibition (Plasmodium falciparum [1]): 98% | Inhibition (Plasmodium falciparum [2]): 100%

Nc1ncc(-c2ccc(S(=O)(=O)Nc3ccc(C(=O)N[C@@H](CCC(=O)O)C(=O)O)cc3)cc2)c(=O)[nH]1
Inhibition (Plasmodium falciparum [1]): 99% | Inhibition (Plasmodium falciparum [2]): 0%

Cc1nc(C)c(-c2ccc(Oc3ccc(OC(F)(F)F)cc3)cc2)c(OC(=O)c2ccc(CN(C)C)cc2)c1Cl
Inhibition (Plasmodium falciparum [1]): 98% | Inhibition (Plasmodium falciparum [2]): 98%

Nc1ncc(-c2ccc(F)c(Cl)c2)c(N)n1
Inhibition (Plasmodium falciparum [1]): 83% | Inhibition (Plasmodium falciparum [2]): 0%

CN=C(N)c1ccc(NC(=O)C=Cc2ccc(C(=O)Nc3ccc(C(N)=NC)cc3)cc2)cc1.Cl
Inhibition (Plasmodium falciparum [1]): 97% | Inhibition (Plasmodium falciparum [2]): 100%

Nc1nc(N)c2c(ccc3c2ccn3Cc2ccc(Br)cc2)n1
Inhibition (Plasmodium falciparum [1]): 100% | Inhibition (Plasmodium falciparum [2]): 98%

CCCCCCCc1c(C)[nH]c2ccc(F)cc2c1=O
Inhibition (Plasmodium falciparum [1]): 98% | Inhibition (Plasmodium falciparum [2]): 96%

Cc1ccc2ccncc2c1N
Inhibition (Plasmodium falciparum [1]): 96% | Inhibition (Plasmodium falciparum [2]): 4%

CC1CCNc2ccc(Cc3cnc(N)nc3N)cc21.Cl (stereo not given)
Inhibition (Plasmodium falciparum [1]): 82% | Inhibition (Plasmodium falciparum [2]): 0%

Cl.c1ccc2c(c1)cc(CNCCCN1CCN(CCCNCc3cc4ccccc4c4ccccc34)CC1)c1ccccc12
Inhibition (Plasmodium falciparum [1]): 100% | Inhibition (Plasmodium falciparum [2]): 98%

Cc1nc(NCc2ccccc2)cc(Nc2cc(NCc3ccccc3)nc(C)n2)n1
Inhibition (Plasmodium falciparum [1]): 90% | Inhibition (Plasmodium falciparum [2]): 32%

Cc1nc(C)c(-c2ccc(Oc3cc(Cl)cc(Cl)c3)cc2)c(O)c1Br
Inhibition (Plasmodium falciparum [1]): 96% | Inhibition (Plasmodium falciparum [2]): 97%

CN(C)S(=O)(=O)n1ccc2c3c(N)nc(N)nc3ccc21
Inhibition (Plasmodium falciparum [1]): 94% | Inhibition (Plasmodium falciparum [2]): 0%

Nc1nc(N)c2c(Sc3ccccc3)cccc2n1
Inhibition (Plasmodium falciparum [1]): 97% | Inhibition (Plasmodium falciparum [2]): 0%

From ChEMBL document CHEMBL1157539, “Thousands of chemical starting points for antimalarial lead identification” (Nature, 2010)
